Shown is part of a subset that was picked to be rich in hits.
ST2 inh = IL1RL1 inhibition; Q01638; AlphaLISA ST2-Fc/biotin-IL-33 interaction, 1 h; inhibition, % for hits at 17 µM; actives 2.3% (n = 78,000); in the data active = inhibition above about 30%
Target sequence (Q01638 whole entry, looked up): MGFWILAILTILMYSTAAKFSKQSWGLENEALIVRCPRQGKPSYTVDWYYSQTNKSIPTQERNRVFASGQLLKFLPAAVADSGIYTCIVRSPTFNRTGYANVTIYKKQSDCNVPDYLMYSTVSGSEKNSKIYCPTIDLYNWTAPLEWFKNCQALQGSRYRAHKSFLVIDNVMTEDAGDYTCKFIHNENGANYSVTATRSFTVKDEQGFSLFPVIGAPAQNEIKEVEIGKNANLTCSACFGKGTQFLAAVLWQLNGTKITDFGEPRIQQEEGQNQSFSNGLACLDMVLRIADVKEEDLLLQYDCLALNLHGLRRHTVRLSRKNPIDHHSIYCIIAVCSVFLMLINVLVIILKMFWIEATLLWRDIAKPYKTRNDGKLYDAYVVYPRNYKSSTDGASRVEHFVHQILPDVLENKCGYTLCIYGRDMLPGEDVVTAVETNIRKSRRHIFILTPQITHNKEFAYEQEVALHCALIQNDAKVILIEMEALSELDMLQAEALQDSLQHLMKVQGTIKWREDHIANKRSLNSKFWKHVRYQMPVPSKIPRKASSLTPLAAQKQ
Each line names hits and unclear results; the compound was inactive in the other large screens; ! = a repeat was not active.

Cc1cc(-c2cc3c(n(Cc4cccnc4)c2=O)CCN(C(=O)c2ccc4c(c2)OCO4)C3)ccc1F	none
CCOc1ccc(NC(=O)C(Cc2ccccc2)N2C(=O)c3ccccc3C2=O)cc1 (stereo unspecified)	none
Cc1ccc(Cl)cc1NC1=CC(=NS(=O)(=O)c2cccs2)c2ccccc2C1=O	ST2 inh 56%
COc1ccc2cc3cc(C(=O)Nc4ccc(F)cc4F)oc3nc2c1	none
COc1ccccc1Cn1c(CNS(=O)(=O)c2ccc(Cl)cc2)nc2cccnc21	none
CCOC(=O)CCSc1nc(C)c2cc(C)ccc2n1	none
CN(C)c1ccc(NC(=O)CCC(=O)O)cc1	ST2 inh 51%
O=[N+]([O-])c1cccc(C=Nc2nnc(-c3ccccc3)s2)c1	none
N#Cc1c2c(c(NCCCO)n3c1nc1ccccc13)CCC2	ST2 inh 31%
Cc1ccc(-c2cc(N3CCN(S(=O)(=O)c4cc(C)ccc4C)CC3)ncn2)cc1	none
COc1cc(NC(=O)c2cc3cc4ccc(Cl)cc4nc3o2)cc(OC)c1OC	none
COc1ccc(-n2nc3c(c2NC(=O)c2cc(Br)ccc2Cl)CSC3)cc1	none
CC(=O)Nc1ccc(N=Cc2ccccc2O)cc1	none
COc1ccc(-c2ccc(C(C)=O)cc2)cc1	none
CCOc1ccc(CN2CCCC(N3CCN(c4ccc(F)cc4)CC3)C2)cc1CO (stereo unspecified)	none
COc1ccc(C(=O)NC(N2CCOCC2)C(Cl)(Cl)Cl)cc1 (stereo unspecified)	none
Cc1cc(Oc2cc(C#N)c(C#N)cc2[N+](=O)[O-])cc(C)c1Cl	ST2 inh 39%
CCOc1ccccc1NC(=O)c1c(-c2ccccc2Cl)noc1C	none
Cc1ccc(NCC2OCc3ccccc3CO2)cc1	ST2 inh 97%
CC(=O)c1ccc(OC(=O)c2cc3ccccc3oc2=O)cc1	none
COc1ccc(N2CCN(c3ncnc4sc(C(=O)NCC5CCCO5)c(C)c34)CC2)cc1 (stereo unspecified)	none
COc1cccc(NC(=O)N[C@H]2C[C@@H](C(=O)N[C@H](Cc3ccccc3)C(N)=O)N(C(=O)C=C(C)C)C2)c1	none
COCC(C)NC(=O)c1cc2c(=O)n3ccccc3nc2n1C (stereo unspecified)	none
Cc1ccc(Cn2cc(CCC(=O)O)c3ccccc32)cc1	none
Cc1ccccc1C(=O)Nc1cc2cccc([N+](=O)[O-])c2oc1=O	none
CCCCc1ccc(C(=O)Nc2ccc(C(C)=O)cc2)cc1	none
CS(=O)(=O)C1=C(N)C(=O)N(c2ccccc2)C1c1ccccc1 (stereo unspecified)	none
O=S(=O)(c1ccccc1)N(Cc1ccccc1)Cc1ccccc1	none
O=C(O)c1ccc2c(c1)C1C=CCC1C(C(=O)O)N2 (stereo unspecified)	ST2 inh 82%
Cc1cccc(-c2noc(CN(C)C(=O)c3ccc4nc(C)[nH]c4c3)n2)c1	none
O=C(NCc1ccc2c(c1)OCO2)c1ccc(Cn2c(=O)[nH]c3ccsc3c2=O)cc1	none
O=[N+]([O-])c1cc(Cc2ccccc2)ccc1O	ST2 inh 36%
Cc1ccc(S(=O)(=O)N2CCCCC2)cc1	none
O=[N+]([O-])c1cc(C=Nc2ccc3c(c2)OCCO3)ccc1Br	none
O=S(=O)(c1ccc(Cl)cc1)N(CCCN1CCOCC1)Cc1cccs1	none
CC[C@H]1CN(C(=O)C(C)(C)C)CC[C@H]1CC(=O)NCc1ccccc1	none
O=C(NCCC(c1ccccc1)c1ccccc1)C1CC12CCN(C(=O)c1ccc[n+]([O-])c1)CC2 (stereo unspecified)	ST2 inh 34%
Cc1ccsc1C(=O)N1CCc2c(c(C(=O)N3CCC(O)CC3)nn2CCc2ccccc2)C1	none
O=c1[nH]c(/C=C\c2ccccc2Cl)c([N+](=O)[O-])c(=O)[nH]1	none
CN(Cc1ccc2ccccc2n1)C(=O)c1cn(Cc2ccc(F)cc2Cl)nn1	none
Cc1c(F)cccc1NC(=O)c1ccc(Cl)cc1	none
CC(C)Nc1ncc(CN2CCCC(C(=O)c3ccc4ccccc4c3)C2)cn1 (stereo unspecified)	none
CCOC(=O)CNC(=O)c1cc2c(=O)n3ccccc3nc2n1C	none
Cn1cc(CNC(=O)COc2ccc(Cl)cc2Cl)cn1	none
OCCn1c(-c2ccc(F)cc2)csc1=Nc1ccccc1	ST2 inh 36.0%
CCOc1ccc(NC(=O)COc2ccc(OC)cc2)cc1	none
Cc1ccc(-c2nnc(-c3nc(NCCC4=CCCCC4)c4ccccc4n3)o2)cc1	none
COc1ccc(C2SCCN2S(=O)(=O)c2ccc(-c3ccccc3)cc2)cc1 (stereo unspecified)	none
COc1ccc(NC(=O)Cc2ccc(Br)cc2)cc1	none
CC(=O)Nc1nc2ccccc2n1CCN1CCCC1	none
Cc1cccc(N2C(=O)CSC2c2ccc(F)cc2)c1 (stereo unspecified)	none
c1ccc(-c2nnc(-c3ccncc3)n2-c2ccccc2)cc1	none
Clc1cccc(CN2CCOCC2)c1Cl	none

Screening data from PubChem BioAssay.
